Assay results from PubChem BioAssay (NCATS).
Records with an inconclusive call do not appear. Activity calls are given as the source filed them. Calls follow the shape of the dose curve; as a rule, active = well fitted inhibition curve with a large enough effect; inconclusive = small, poorly fitted or top-dose-only effect; inactive = flat fitted curve, though single readings scatter.

How the values were obtained:
Assay in all cases: Cytotoxic Profiling of Annotated Libraries Using Quantitative High-Throughput Screening (AID 1296008); also: nearly all actives have a fitted effect of over 60% in size
Details in all cases: Five cell lines viability, CellTiter-Glo ATP luminescence, 48-72 h; max response: hits give low values
HaCat = system: HaCat
Outline: (§1)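 Cells exposed to compounds for 48 or 72 hr at 37 degrees Celsius. Viability read as ATP-coupled luminescence with CellTiter-Glo after 10 min at room temperature.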

KB-3-1 = system: KB-3-1
Outline: as §1

NIH3T3 = system: NIH3T3
Outline: as §1

Measured: max response
% is scaled to controls: 0 for no effect and ±100 for the full control effect.

Fc1ccc2nc(CCC#Cc3ccccn3)cn2c1
inactive: HaCat -2.5% | KB-3-1 -13.9% | NIH3T3 -0.863%

CC1(C)CC[C@]2(C(=O)O)CC[C@]3(C)C(=CCC4[C@@]5(C)CC[C@H](O[C@@H]6O[C@H](C(=O)O)[C@@H](O[C@@H]7OC[C@@H](O)[C@H](O)[C@H]7O)[C@H](O)[C@H]6O)C(C)(C)C5CC[C@]43C)C2C1O (stereo partly specified)
inactive: HaCat -24% | KB-3-1 | NIH3T3 -13.7%

C[C@@H]1C(=O)OC[C@H]2C(C(=O)O)=C[C@@H]3CC(C)(C)C[C@]312
inactive: HaCat 3.35% | KB-3-1 5.81% | NIH3T3 4.19%

CC(C)CC1NC(=O)C(C)NC(=O)C(CC(C)C)OC(=O)CCCNC1=O (stereo unspecified)
inactive: HaCat -8.69% | KB-3-1 | NIH3T3 -22.2%

O=C(CN1C(=O)C2(CCCC2)NCC1c1cc(F)cc(F)c1)Nc1ccc2c(c1)CC1(C2)C(=O)Nc2ncccc21 (stereo unspecified)
inactive: HaCat 1.71% | KB-3-1 | NIH3T3 -0.622%

CC1C(OC(=O)c2ccccc2)C(O)C2C(C(=O)O)=COC(OC3OC(CO)C(O)C(O)C3O)C12 (stereo unspecified)
inactive: HaCat -2.92% | KB-3-1 | NIH3T3 4.34%

CC1(C)CC[C@]2(CO[C@@H]3O[C@H](CO)[C@@H](O)[C@H](O)[C@H]3O)[C@@H](O)C[C@]3(C)C(=CCC4[C@@]5(C)CC[C@H](O[C@@H]6O[C@H](CO[C@@H]7O[C@H](CO[C@@H]8OC[C@@H](O)[C@H](O)[C@H]8O)[C@@H](O)[C@H](O)[C@H]7O)[C@@H](O)[C@H](O)[C@H]6O)C(C)(C)C5CC[C@]43C)[C@@H]2C1 (stereo partly specified)
inactive: HaCat -32.8% | KB-3-1 -2.27% | NIH3T3 -21.6%
